Screening data: PubChem, National Center for Advancing Translational Sciences (NCATS)
DT40 TDP1 no CPT: qHTS for Inhibitors of human tyrosyl-DNA phosphodiesterase 1 (TDP1): qHTS in cells in absence of CPT. AID 686978, 2013. 420,000 compounds, 15% hits. DT40 Tdp1-/- hTDP1 cells, no CPT, ATP luminescence, 48 h. Potency, µM (highest dose often 46.2 µM), for the others: at the highest dose activity change, negative = growth inhibition, usual class: inhibitors; further: potency means the concentration at half of the fitted maximal effect; on the % scale 0 is the no-effect control and ±100 the full control effect; nearly all actives have a fitted effect of over 55% in size
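Stably hTDP1-transfected Tdp1-null chicken DT40 cells were treated with library compounds minus camptothecin and grown for at least 48 hr at 37 °C, after which cellular ATP was quantified by luminescence.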
DT40 TDP1 CPT: growth inhibition of DT40 Tdp1-/-;hTDP1 cells with camptothecin (screen for TDP1 inhibitors) | chicken DT40 Tdp1-/-;hTDP1 cells + 20 nM CPT, ATP luminescence, 48 h | Potency, µM (series often up to 46.2 µM), for the others: top-dose activity change, negative = growth inhibition, hits mostly inhibitors | 420,000 compounds, 12% hits | AID 686979; further: potency means the concentration at half of the fitted maximal effect; on the % scale 0 is the no-effect control and ±100 the full control effect; nearly all actives have a fitted effect of over 55% in size
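Chicken DT40 Tdp1-/- cells complemented with human TDP1, 400 cells/well, exposed to compounds plus 20 nM camptothecin for at least 48 h at 37 C; viability read as ATP content by CellTiter-Glo luminescence.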
HepG2 viability: counter-screen for TGF-b inhibitors: cytotoxicity in HepG2 cells | HepG2 CAGA-GFP viability, ATP luminescence, 18 h | Potency, µM (highest dose often 46.1 µM), for the others: at the highest dose activity change, negative = cytotoxicity, most hits filed as cytotoxic | 410,000 compounds, 0.76% hits | AID 588856; further: potency means the concentration at half of the fitted maximal effect
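HepG2 CAGA-GFP cells (1000/well, DMEM with 1% FBS) received compound, then TGF-beta at 500 pg/mL final, and were incubated 18 hours at 37 degrees C. Viability was read by CellTiter-Glo luminescence. Media-only wells were set as complete cell-killing and DMSO as no toxicity.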
TGFb inhibitor: inhibitors of TGF-b signaling. HepG2 CAGA-GFP TGF-b/SMAD3 reporter, GFP fluorescence, 18 h; TGF-beta stimulated, 500 pg/mL final. Potency, µM (doses to about 46.1 µM), for inactives: at the highest dose activity, negative = inhibition, hits mostly inhibitors. 410,000 compounds, 1.2% hits; further: potency means the concentration at half of the fitted maximal effect; on the % scale 0 is the no-effect control and ±100 the full control effect; nearly all actives have a fitted effect of over 65% in size
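TGF-beta reporter screen: HEPG2 CAGA-GFP, 1% FBS, 500 pg/mL TGF-beta final, 18 h; per-cell GFP summed per well; curves fitted and categorized by class.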
IL1B secr inh: inhibitors of inflammasome signaling (IL-1 beta secretion). 360,000 compounds, 4.7% hits. activity change, % at 57.5 µM. THP-1 LPS/ATP IL-1B secretion, AlphaLISA, 16 h; stronger effect = lower value; in the data active means activity change below about -50%; inconclusive means mostly about -30% to -49%; further: on the % scale 0 is the no-effect control and ±100 the full control effect
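THP-1 cells pretreated 1 hr with compounds (up to 57.5 uM final), then stimulated with LPS (250 ng/mL final) plus ATP (1.25 mM final); secreted IL-1B measured by AlphaLISA after 16 hr, decreased signal indicating inhibition.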
TDP1 inh: blocks human tyrosyl-DNA phosphodiesterase 1 | 350,000 compounds, 0.28% hits | Potency, µM (series often up to 130 µM), for the others: top-dose activity change, negative = inhibition, most hits filed as inhibitors | recombinant TDP1, AlphaScreen DNA substrate cleavage | AID 485290; further: potency means the concentration at half of the fitted maximal effect; on the % scale 0 is the no-effect control and ±100 the full control effect; nearly all actives have a fitted effect of over 40% in size
Target sequence (Q9NUW8 whole entry, looked up): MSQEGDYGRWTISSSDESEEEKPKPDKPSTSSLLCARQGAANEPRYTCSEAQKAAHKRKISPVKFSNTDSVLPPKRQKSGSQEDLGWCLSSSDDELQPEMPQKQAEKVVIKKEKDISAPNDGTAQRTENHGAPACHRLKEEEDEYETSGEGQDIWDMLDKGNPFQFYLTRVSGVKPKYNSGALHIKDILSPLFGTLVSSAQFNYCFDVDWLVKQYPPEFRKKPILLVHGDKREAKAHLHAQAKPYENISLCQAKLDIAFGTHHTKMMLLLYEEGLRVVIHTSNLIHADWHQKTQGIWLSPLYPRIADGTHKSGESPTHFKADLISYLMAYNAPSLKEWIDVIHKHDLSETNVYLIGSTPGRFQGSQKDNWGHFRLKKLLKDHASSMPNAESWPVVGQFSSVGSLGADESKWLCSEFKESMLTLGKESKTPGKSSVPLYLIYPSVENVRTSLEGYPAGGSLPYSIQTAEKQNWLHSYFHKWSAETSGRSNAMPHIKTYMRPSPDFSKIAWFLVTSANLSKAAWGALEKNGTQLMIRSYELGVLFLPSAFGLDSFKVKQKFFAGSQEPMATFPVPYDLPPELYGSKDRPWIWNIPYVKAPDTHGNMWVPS
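Recombinant E. coli-expressed Tdp1 (1 nM) preincubated with compound 15 min at RT, then 5'-biotin/3'-phosphotyrosine-FITC DNA substrate (15 nM) added for 5 min. AlphaScreen beads (10 ug/ml) added, 10 min RT; tyrosine-FITC cleavage read as signal loss.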
Starred values were filed as active, the others as inactive; ? = inconclusive; . = no result shown; [ ] = dose if it differs, or a comment. Rows were chosen to be rich in hits. Some 19% of all compounds tested hit in one or more screens of this group. Unless noted, the call rests on the fitted dose curve; in most records, active means well fitted curve in the direction sought with a large enough effect; inconclusive means small, poorly fitted or top-dose-only effect, or another doubt; inactive means no such curve, though single readings can be large; an effect the other way counts as inactive or inconclusive.

SMILES	DT40 TDP1 no CPT	DT40 TDP1 CPT	HepG2 viability	TGFb inhibitor	IL1B secr inh	TDP1 inh
CN(CCOc1ccccc1)Cc1ccccc1	-26%	?	2%	0%	-1	.
CC(C)CC1(C2CCCC2)NC(=O)NC1=O (stereo unspecified)	1%	5%	-8%	2%	8	.
O=C(CN(CCO)c1ccccc1)Nc1cccc(S(=O)(=O)N2CCCC2)c1	?	18µM*	-15%	-13%	-4	8%
COc1ccc(CN(C)C(=O)CNC(=O)c2sc3ccccc3c2Cl)c(OC)c1	?	-27%	-22%	-15%	?	.
Cc1ccc(-c2noc(-c3ccccc3NC(=O)C3CC(=O)N(c4ccc(C)cc4)C3)n2)cc1 (stereo unspecified)	-18%	-14%	16%	6%	.	6%
COCc1nnc(NC(=O)c2cccc(NC(=O)c3ccccc3)c2)s1	21µM*	?	-4%	-6%	33	2%
Cc1ccccc1Cc1c(C)nc2c(C(=O)N3CCN(Cc4ccc5c(c4)OCO5)CC3)cnn2c1C	18µM*	?	-14%	-14%	?	.
O=C(C[C@H]1C(=O)N(CCc2ccccc2)C[C@@H]1Cc1ccccc1)Nc1ccc(Br)cc1	?	?	-28%	?	?	.
O=S(=O)(Nc1ccc(-c2nnc(SCc3ccc(Cl)cc3)o2)cc1)c1ccccc1	?	?	-15%	?	-79*	3%
O=c1cc(-c2ccccc2)oc2c1ccc1ccccc12	?	14%	.	.	.	13%[56.1 µM]
CCCCN(C(=O)c1ccc([N+](=O)[O-])o1)c1c(N)n(CCCC)c(=O)[nH]c1=O	-17%	?	-4%	-1%	17	0%[0.505 µM]
COc1ccccc1-c1cc(NC(C)=O)c2ncc(-c3ccccc3)n2c1	9.2µM*	21µM*	-70%	?	-28	.
COc1ccc(CC(=O)Nc2nc(-c3cccnc3)cs2)cc1	26µM*	?	5%	-1%	17	0%
CC(C)C(=O)NC(NC(=S)Nc1cccc2cccnc12)C(Cl)(Cl)Cl (stereo unspecified)	16µM*	8.2µM*	0%	23%	15	8%
CC(=O)Nc1ccc(S(=O)(=O)N2CCN=C2SCc2ccc(F)cc2)cc1	26µM*	18µM*	-31%	-18%	-15	0%
CCOc1ccc(-c2c(C(=O)N/N=C/c3ccc(C)cc3)nnn2-c2nonc2N)cc1	?	1.6µM*	3%	-26%	10	.
CCCCNC(=S)Nc1ccc(C(F)(F)F)cc1	?	?	-55%	-61%	-94*	1%
COc1ccc(N2CCN(CC(O)COc3ccc4c(c3)CCC4)CC2)cc1 (stereo unspecified)	23µM*	18µM*	-27%	-10%	?	8%
CSc1ccc(CCNC(=O)C2CCN(c3ncnc4c3nc3n4CCCCC3)CC2)cc1	-25%	-1%	-5%	-6%	.	6%
COc1ccc(OC(C)C(=O)N2CCc3ccccc3C2)cc1 (stereo unspecified)	21µM*	?	-19%	-16%	35	7%
COCCNc1nc(NCCOc2ccccc2Cl)c2sc(-c3ccccc3)cc2n1	13µM*	9.2µM*	14µM*	?	-60*	.
Cc1csc2nc(O)c(C(=O)NC3CCCCCC3)c(=O)n12	5.2µM*	?	-5%	3%	17	6%
CCN(CC)CCNC(=O)C(Cl)=C1C(Cl)=C(Cl)C(Cl)=C1Cl	16µM*	?	-47%	?	-100*	.
CCOC(=O)CNC(=O)CSc1nc2c(C)cccc2cc1CC	?	?	0%	-3%	-98*	3%
Cc1ccc(-c2noc(CN(C)C(=O)c3ccc(Br)o3)n2)cc1	?	-30%	-27%	3%	5	.
SMILES	DT40 TDP1 no CPT	DT40 TDP1 CPT	HepG2 viability	TGFb inhibitor	IL1B secr inh	TDP1 inh
CCCCN1CC[C@H]2C=CC[C@@H](C(=O)Nc3ccc(Cl)cc3Cl)[C@H]2C1=O	?	16µM*	-9%	?	-19	.
CC(C)C1=CC(=Nc2ccc(S(N)(=O)=O)cc2)C=C(C(C)C)C1=O	23µM*	16µM*	11µM*	?	-57*	.
COc1ccc(CCNC(=O)CSc2nnc(CNc3ccc(Cl)cc3)o2)cc1OC	?	?	-41%	1%	18	7%[56.1 µM]
O=C(c1ccc(Cl)c(S(=O)(=O)N2CCCC2)c1)N1CCN(c2ccccc2F)CC1	16µM*	?	1%	-4%	-1	0%
Cc1nn(CC(=O)NCc2ccccc2Cl)c(=O)c2nn(-c3ccccc3)c(C)c12	?	?	7%	0%	.	3%
Cc1cc(Br)cn2c(Cc3cccc(Cl)c3)c(-c3ccco3)nc12	21µM*	?	.	.	-2	.
O=C(Nc1cccc(-c2cccc(Cl)c2)c1)C1CCN(CC2CCOC2)CC1 (stereo unspecified)	?	?	-90%	?	-25	4%
CCOC(=O)CN(Cc1ccccc1)C(C(=O)NC1CCCCC1)c1ccc(OC)cc1 (stereo unspecified)	?	?	-2%	-11%	.	0%
CC1CC(C)CN(S(=O)(=O)c2ccc(NC(=O)CN3CCCCCC3)cc2)C1 (stereo unspecified)	21µM*	16µM*	-35%	?	-53*	0%[0.505 µM]
COc1ccccc1-c1nc(C#N)c(N2CCC(Cc3ccccc3)CC2)o1	18µM*	?	-11%	?	-4	8%
COc1ccc(Cl)cc1NC(=O)c1nc(S(C)(=O)=O)ncc1N(Cc1ccc(C)cc1)Cc1ccco1	9.2µM*	8.2µM*	2%	-2%	.	3%
O=C(Nc1cccc(O)c1)c1ccc([N+](=O)[O-])cc1Cl	?	15µM*	1%	1%	15	8%
Cc1ccccc1C(=O)NCCN1CCC(n2c(=O)[nH]c3ccccc32)CC1	-23%	?	.	.	-7	.
O=C(Nc1nc(-c2ccco2)cs1)c1ccccc1	?	13µM*	2%	12%	-21	1%
CCOC(=O)C1=C(c2ccccc2)NC(=O)NC1c1cc(Cl)c(O)c(OC)c1 (stereo unspecified)	?	-22%	-1%	4%	-2	6%
COc1ccc(CC(=O)n2[nH]c(=O)cc(C)c2=O)cc1OC	18µM*	?	-11%	-13%	.	-3%
COc1cccc(CN2CCC3(CCC(CNC(=O)c4ccccc4)O3)CC2)c1 (stereo unspecified)	4%	-6%[9.04 µM]	.	.	.	.
